Calls of active or inactive are those of the source.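 Rule for the calls: active = fitted AC50 no higher than ten times the top tested dose (cut at about 90 µM in these data); inconclusive = flat curve with 30 to 70% signal loss, or bad fit; inactive = AC50 beyond ten times the top dose.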
Assay: TruHit bead signal quenchers or artefacts – biochemical, TruHit kit, artefact control, dose response (AID 1259339)
Details: TruHit alphaLISA kit signal interference counterscreen; series mostly up to 80 µM; activity change, negative = signal loss: at the top concentration

Row | SMILES | activity change, negative = signal loss | AC50
1 | Cc1ccc(S(=O)(=O)Cc2ccc(C(=O)N3CCC4(CC3)OCCO4)o2)cc1 | -4.38% (inactive) | –
2 | O=C(NC1(C(F)(F)F)Oc2ccc(Cl)cc2O1)N1CCC2(CC1)OCCO2 (centres undefined) | – | > 160 µM (inactive)
3 | O=C(NCCc1ccccc1)c1cc2cccnc2n(Cc2ccccc2)c1=O | -4.4% (inactive) | –
4 | Nc1c(C(=O)NCc2ccco2)c2nc3ccccc3nc2n1CCN1CCOCC1 | – | 56.6 µM (active)
